The full list was thinned out, with hits kept by preference.
AmpC detergent = AmpC beta-lactamase inhibition with detergent present; P00811; AmpC hydrolysis of nitrocefin, absorbance 480 nm, 0.01% Triton; Potency, µM (top dose mostly 114 µM), for the others: top-dose activity change, negative = inhibition, hits mostly inhibitors; hit rate 0.041% among 370,000; AID 485294;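 further: potency means the concentration at half of the fitted maximal effect; 0% = no-compound wells and -100% = no-enzyme wells; nearly all actives have a fitted effect of over 25% in size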
Target sequence (P00811 whole entry, looked up): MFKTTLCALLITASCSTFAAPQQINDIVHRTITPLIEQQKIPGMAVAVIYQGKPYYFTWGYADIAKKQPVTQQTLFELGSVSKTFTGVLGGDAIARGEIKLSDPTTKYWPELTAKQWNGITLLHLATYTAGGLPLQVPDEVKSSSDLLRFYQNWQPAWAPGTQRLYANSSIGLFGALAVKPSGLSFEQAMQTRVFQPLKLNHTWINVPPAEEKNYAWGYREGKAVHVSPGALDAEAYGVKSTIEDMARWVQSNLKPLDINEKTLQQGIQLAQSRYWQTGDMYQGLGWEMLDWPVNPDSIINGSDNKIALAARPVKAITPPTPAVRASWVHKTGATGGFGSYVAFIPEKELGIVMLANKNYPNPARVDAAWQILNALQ
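20 mM phosphate pH 7.0 + 0.01% (detergent screen) or 0.0001% Triton X-100; 5.3 nM AmpC reagent; cpd preinc 15 min RT; nitrocefin (800 uM stock) to start; A480 q20 s × 4 min; Activity was normalised to no-enzyme and no-compound control wells.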
Shiga toxin inh = inhibitors of Shiga toxin in Vero cells | Vero cells, Shiga toxin protein synthesis inhibition reporter | inhibition, % at 38.7 µM | hit rate 9.2% among 290,000; in the data active means inhibition mostly above about 28%, no sharp cut-off; inactive means mostly below about 43%; further: 0% is about no effect
AmpC inh no detg = AmpC beta-lactamase inhibition without detergent. P00811. AID 485341. AmpC nitrocefin hydrolysis, absorbance 480 nm, 0.0001% Triton. hit rate 0.52% among 330,000. Potency, µM (doses to about 57.1 µM), inactives show at the highest dose activity change, negative = inhibition, most hits filed as inhibitors;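 further: potency means the concentration at half of the fitted maximal effect; plate controls were no compound for no effect and no enzyme for full effect; nearly all actives have a fitted effect of over 20% in size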
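20 mM phosphate pH 7.0 + 0.01% (detergent screen) or 0.0001% Triton X-100; 5.3 nM AmpC reagent; cpd preinc 15 min RT; nitrocefin (800 uM stock) to start; A480 q20 s × 4 min; Activity was normalised to no-enzyme and no-compound control wells.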
NS1 inh = blocks influenza NS1 protein function; Potency, µM (series often up to 46.1 µM), for the others: at the highest dose activity, positive = more growth; hit rate 0.4% among 270,000; calls by dose curve; further: potency means the concentration at half of the fitted maximal effect; actives are rising curves; nearly all actives have a fitted effect of over 50% in size
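S. cerevisiae expressing influenza A NS1, grown in glucose, washed, then diluted 1:100 into pH 6.0 -URA galactose medium with 23 nl compound. Growth recovery read as OD600; NS1-free strain serves as control.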
Cycloheximide cs = affects cycloheximide protein synthesis inhibition readout, counter-screen; cell reporter, cycloheximide protein synthesis inhibition counterscreen; max response, %; hit rate 12% among 300,000; AID 2314; in the data active means max response mostly above about 13%, no sharp cut-off; inactive means mostly below about 14%; further: read at 38.3 µM for the half of the compounds with a filed dose; 0% is about no effect
Active calls of the source: *; ? = inconclusive; / = no result given; + = active, no number; [ ] = remark or other dose. Unless noted, the call rests on the fitted dose curve; in most records, active means well fitted curve in the direction sought with a large enough effect; inconclusive means small, poorly fitted or top-dose-only effect, or another doubt; inactive means no such curve, though single readings can be large; an effect the other way counts as inactive or inconclusive.

SMILES | AmpC detergent | Shiga toxin inh | AmpC inh no detg | NS1 inh | Cycloheximide cs
CCN(CC)c1ccc(C(=S)NC2CCCCC2)cc1 | 3% | 76* | -36% | -8% | 24*
CC[C@@H]1CC=C[C@H]2[C@H]1C(=O)N(Cc1ccccc1)[C@H]2c1ccc(OC)c(Cl)c1 | -8% | 1 | 28% | -63% | -2
Cc1occc1C(=O)NCCc1cccc(Cl)c1 | -13% | 130* | -21% | -118% | 69*
CCOc1c(Cl)cnn(-c2ccc(C)cc2)c1=O | -9% | -4 | -9% | 1% | 9
COc1ccc(OCC(=O)Nc2cc(OC)cc(OC)c2)cc1 | ? | -11 | -23% | -45% | -2
CC(C)N1CCN(C(=O)c2ccc(NC(=O)c3ccc(Br)o3)cc2)CC1 | ? | / | -1% | / | /
Cc1ccc(C(=O)N2CCCN(c3nc4cc5c(cc4cc3C#N)OCO5)CC2)cc1 | -3% | -21 | 28% | -13% | -1
COc1c(O)ccc(/C=N/NC(=O)c2ccc3c(c2)OCCO3)c1[N+](=O)[O-] | 4% | 52* | -42% | 3% | 21*
CCn1c(SCC(=O)c2ccc(Cl)cc2)nnc1C(C)C | ? | 116* | 3% | -9% | 34*
O=C(N/N=C/c1ccc(-c2cccc(C(F)(F)F)c2)o1)c1cccc(F)c1 | -1% | 40* | -35% | 6% | 32*
Cc1noc(C)c1S(=O)(=O)Nc1ccc2c(c1)CC(=O)N([C@H](C)CO)C[C@H](C)[C@H](CN(C)S(=O)(=O)c1ccc(F)cc1)O2 | / | / | 241% | / | /
Clc1ccc2nc(-c3ccc(Cl)nc3)[nH]c2c1 | 1% | 53* | -52% | -51% | 24*
Cc1ccc(Cl)cc1NC(=O)CC1Sc2ccccc2NC1=O (configuration not stated) | 9% | / | / | / | /
CCCCc1ccc(NC(=O)CC(C)=O)cc1 | -14% | 43 | -8% | -8% | 0
COc1ccc(/C=N/NC(=O)c2nc(-c3ccccc3)cc(-c3ccccc3)n2)cc1OC | ? | 28 | 39% | 15% | -2
COc1ccc(C(=O)N/N=C/c2cc3ccccc3[nH]c2=S)cc1 | 0% | 11 | -17% | 20% | 3
COc1ccc(CN=C2NN=C(c3cccc(OC)c3)CS2)cc1 | -8% | 82* | -56% | / | 42*
Cn1/c(=N\NC(=O)C2CCCCC2)sc2ccccc21 | 3% | 56* | -6% | / | 37*
CSc1ncc(C(=O)N2CCN(c3ccc(Cl)cc3)CC2)c(C)n1 | 13% | / | / | / | /
COC(C(=O)N1CCC(CCC(=O)Nc2ccccc2)CC1)c1ccccc1 (configuration not stated) | ? | 48* | 25% | -16% | 37*
CN(C)c1ccc(C(CNC(=O)c2ccco2)N2CCCC2)cc1 (configuration not stated) | ? | 48* | -18% | 6% | 26
COC(=O)c1ccccc1NC(=O)Cn1nc(C)c2nn(-c3ccc(Cl)cc3)c(C)c2c1=O | 5% | / | / | / | /
O=C(/C=C/c1ccccc1Cl)Nc1cccnc1 | -11% | 80* | -9% | -89% | 60*
CCOc1ccc(NC(=S)NC(=O)C2CCCC2)cc1 | 5% | 69* | -26% | -4% | 16*
O=C(C#Cc1ccccc1)NCc1ccccc1F | -5% | 67* | -14% | -18% | 21*
SMILES | AmpC detergent | Shiga toxin inh | AmpC inh no detg | NS1 inh | Cycloheximide cs
Cc1sc(NC(=O)c2ccco2)c(C(c2cccnc2)N2CCCC2)c1C (configuration not stated) | 0% | 15 | 39% | -21% | 18
O=c1c(-c2ccc(Br)cc2)coc2c(CN3CCOCC3)c(O)ccc12 | 4% | 35* | -6% | -1% | 22*
CCOc1ccc(NC(=O)c2ccc(F)c(S(=O)(=O)NCc3ccc4c(c3)OCO4)c2)cc1 | -5% | / | / | / | /
CC(C)(CO)NCc1ccccc1OCC(=O)Nc1ccccc1 | 4% | 64 | -21% | -5% | 24*
COc1cccc(N2CCN(S(=O)(=O)c3cn(C)c(C)n3)CC2)c1 | 27% | / | / | / | /
O=C(NC1CCCCCCC1)c1ccc(F)cc1 | 10% | 71* | -11% | -8% | 46*
CC(=O)c1ccc(NC(=S)NC2CCCC(C)C2C)cc1 (configuration not stated) | -12% | 48* | -28% | / | 17*
COc1ccc(CC(=O)Nc2cccc(-c3csc(C)n3)c2)cc1 | ? | 37 | -19% | 0% | 16
Cc1cc([N+](=O)[O-])ccc1NCc1ccc2c(c1)OCCO2 | 2% | 33 | -33% | -12% | 15
O=C(c1ccc2c(=O)n(Cc3ccccc3Cl)c(=S)[nH]c2c1)N1CCCC1 | 1% | -8 | -12% | 4% | 0
O=C(c1ccc(S(=O)(=O)Nc2ccccc2F)cc1)N1CCN(c2ccccc2O)CC1 | ? | / | -15% | / | /
COc1cc(CCC(C)=O)ccc1OC(=O)c1c(F)cccc1Cl | -12% | 88* | 45% | -5% | 39*
OC1CCCN(Cc2ccc3c(c2)Cc2ccccc2-3)C1 (configuration not stated) | -1% | 45 | -2% | -2% | 16*
CCC1CCC(NC(=O)Nc2cccc(OC)c2)CC1 (configuration not stated) | 2% | 64* | -39% | -5% | 52*
CCC(=O)Nc1ccc2ccccc2c1 | -16% | 27 | -14% | 1% | 21
CNC(=S)SCCOc1ccc(C)cc1 | -1% | -7 | -22% | 4% | -6
CN(C)c1ccc(NC(=O)c2ccc(COc3cccc(Cl)c3)o2)cc1 | -4% | 77* | -12% | -39% | 55*
Fc1cccc(-c2nc(-c3ccncc3)no2)c1 | -1% | / | / | / | /
CC(C)C(NC(=O)C(NC(=O)C1OC2OC(C)(C)OC2C2OC(C)(C)OC12)C(C)C)C(=O)O (configuration not stated) | 4% | 31* | -10% | 0% | 15*
Cc1csc2nc(CSc3nc4ccccc4o3)c(Br)n12 | 1% | 78* | 5% | -20% | 52*
O=C(Oc1ccc2ccccc2c1Cl)N1CCCC1 | ? | 59* | 7% | -45% | 38*
Cc1ccc(-c2cc(-c3c(C)nn(C)c(=O)c3N)[nH]n2)cc1 | -11% | 30 | 9% | 5% | 26*
O=C(Oc1ccc2c(c1)OCC2=O)c1ccc(Cl)cc1 | 0% | 50* | -24% | 0% | 22
CC1CCc2c(nc3sc4c(c3c2N)CCCC4)C1 (configuration not stated) | -6% | + | -36% | -25% | 37*
N#C/C(=C\c1cc(O)c(O)c(O)c1)C(N)=O | -10% | -8 | -28% | 1% | -2
COc1ccccc1N1CCN(C2=Nc3cccc4cccc2c34)CC1 | -1% | 69 | 67% | / | 34*
c1ccc(-c2nnc(Cn3c4ccccc4c4nc5ccccc5nc43)o2)cc1 | / | / | / | 26% | /
COCCCNC(=O)Cn1c(=O)n(Cc2ccc(C(=O)NCCc3ccc(OC)c(OC)c3)cc2)c(=O)c2ccccc21 | 1% | 20 | 179% | / | 8
COc1ccc2c3c(ccc2c1)N[C@H](C(=O)O)CC3 | / | / | / | -30% | /
S=c1[nH]nc(-c2cc(-c3ccco3)[nH]n2)n1-c1ccccc1 | -8% | -11 | -24% | -36% | -6

Screening data: PubChem, National Center for Advancing Translational Sciences (NCATS)
